Compounds with a hit are over-represented: about 1.4% of the library has one in this group of screens.
GRP78 ERSR act: qHTS for Inducers of the Endoplasmic Reticulum Stress Response (ERSR) in Human Glioma: qHTS. U87-MG GRP78 promoter luciferase reporter, 16 h. Potency, µM, for the others: top-dose activation, hits mostly activators. 420,000 tested, 0.02% active; note: potency is the fitted concentration of half-maximal effect; series mostly up to about 76 µM; % of control where 0% means no effect; nearly all actives have a fitted effect of over 35% in size
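Stably transfected U87-MG glioma cells carrying a GRP78-based luciferase sensor; 16 h compound incubation. Luminescence end-point read 10 min after Bright-Glo addition at room temperature.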
KCNH2 WT inh: qHTS for Inhibitors of KCHN2 3.1: Wildtype qHTS; U2OS, BacMam KCNH2, thallium flux FluxOr; hits give low values; AID 720551, 2013; 340,000 tested, 0.37% active; activity change, % at 1.84 µM; Voltage-gated inwardly rectifying potassium channel KCNH2 (Homo sapiens), Q12809;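 active = maximum activity change below -70%; inconclusive = maximum activity change between -70% and -50%; inactive = maximum activity change above -50%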; note: % is set by controls: 0 for no effect and ±100 for the full control effect
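U2OS cells transduced with wild-type KCNH2 virus are loaded with FluxOr dye for 45 min, and thallium flux is measured in kinetic reads before and after stimulation buffer. Rate constants are normalized to DMSO controls.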
RXFP1 agonist: qHTS Assay for Agonists of the Relaxin Receptor RXFP1 | Relaxin receptor 1 (Homo sapiens), Q9HBX9 | 370,000 tested, 0.3% active | HEK293T-RXFP1 cAMP TR-FRET, 30 min; response scale: percent of porcine relaxin response, buffer zero | Potency, µM (titrated, usually from 57.5 µM), for inactives: at the top dose activation, most hits filed as activators; note: potency is the fitted concentration of half-maximal effect; % is set by controls: 0 for no effect and ±100 for the full control effect; nearly all actives have a fitted effect of over 60% in size
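cAMP rise read by TR-FRET after 30 min, 37C compound exposure (up to 58 uM) in RXFP1-transfected HEK293 cells with Ro 20174 present. EC50 from Hill-equation fits, with 29 nM porcine relaxin as 100% and buffer as basal.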
KCNH2 3.1 block: qHTS for Inhibitors of KCHN2 3.1: Mutant qHTS; 340,000 tested, 0.95% active; activity change, % (tested at about 1.8 µM); U2OS KCNH2 3.1, thallium flux FluxOr; hits give low values; Potassium voltage-gated channel subfamily H member 2, brain isoform KCNH2 3.1 (human);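 active = maximum activity change below -70%; inconclusive = maximum activity change from -70% to -50%; inactive = maximum activity change above -50%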;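 note: thallium influx rate constant from kinetic fluorescence after stimulation buffer; % is set by controls: 0 for no effect and ±100 for the full control effect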
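Thallium flux via FluxOr fluorescence (Red40 quencher, 45 min loading) in U2OS cells virally expressing the KCNH2 3.1 isoform (1.77 x 10^8 /mL virus, overnight at 37 C). Rate constants from 2-min kinetic reads post-stimulation, normalised to positive and negative controls.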
RXFP1 antag: qHTS Assay for Antagonists of the Relaxin Receptor RXFP1; activity change, negative = inhibition, % at 57.5 µM; HEK293-RXFP1, relaxin-stimulated cAMP HTRF, 30 min; hits give low values; AID 1259400, 2018; 350,000 tested, 0.59% active;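 active = activity change of -60% or lower, but not beyond a set lower limit; inconclusive = change between -60% and -40%, or beyond the set limit; inactive = change above -40%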; note: % is set by controls: 0 for no effect and ±100 for the full control effect
PTHR1 ag: qHTS for PTHR1 Agonists: Primary Screen; Parathyroid hormone/parathyroid hormone-related peptide receptor (Homo sapiens), Q03431; HEK293 GP2 PTHR1 cells, GloSensor cAMP luminescence, 1 h; Potency, µM (series often up to 115 µM), without a hit: at the top dose activation, actives largely listed as activators; 410,000 tested, 0.075% active; AID 743266, 2014; note: potency is the fitted concentration of half-maximal effect; nearly all actives have a fitted effect of over 55% in size
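HEK-293-derived GP2 cells expressing PTHR1 and a GloSensor cAMP reporter, 3,000/well, plated overnight, given luciferin plus IBMX (each 0.5 mM as added) for 1 h at 37 °C, then compound for 1 h at 37 °C. Luminescence was read after 15 min at room temperature.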
Starred values were filed as active, the others as inactive; i = inactive; ? = inconclusive; · = not tested or not shown; ! = repeats disagree; [ ] = dose if it differs, or a comment. Unless noted, calls come from the whole dose curve; as a rule, active = well fitted curve in the direction sought with a large enough effect; inconclusive = small, poorly fitted or top-dose-only effect, or another doubt; inactive = no such curve, though single readings can be large; an effect the other way counts as inactive or inconclusive.

SMILES	GRP78 ERSR act	KCNH2 WT inh	RXFP1 agonist	KCNH2 3.1 block	RXFP1 antag	PTHR1 ag
Oc1ccc(Cl)cc1CNc1cnc2ccccc2c1	9%	-224*	3%	31	-10	-41%
Cc1cc2nc3ccc(=[N+](C)C)cc-3sc2cc1N	-2%	2	-17%	-94*	?	-54%
Cc1ccc(S(=O)(=O)Cc2ccc(C(=O)NC3CCCC3)o2)cc1	3%	5	1%	3	9	i
CS(=O)(=O)N1CCC(C(=O)Nc2ccc(Br)cc2F)CC1	-3%	3	1%	-92*	-8	-24%[57.5 µM]
COc1ccccc1N1CCN(Cc2nc(N)nc(Nc3ccccc3)n2)CC1	-5%	46	0%	?	-2	-33%
O=C(CN1C(=O)NC2(CCCC2)C1=O)OCc1c(F)cccc1Cl	-1%	-5	1%	7	0	i
Cc1ccc(SCC(=O)Nc2cccc(-c3nc4cc(Cl)ccc4o3)c2C)cc1	·	·	?	·	-6	-13%
CC(C)Sc1nc2c(c(=O)[nH]c(=O)n2C)n1Cc1ccc(Cl)cc1	-2%	12	9%	5	-11	-43%[57.5 µM]
COc1ccccc1/C=C/C=N/NC(=O)c1ccc(=O)n(C)c1	0%	-8	1%	-93*	9	-9%
COC(=O)C(NC(=O)c1ccccc1C)(Nc1ncc(S(=O)(=O)c2ccc([N+](=O)[O-])cc2)s1)C(F)(F)F (stereo unspecified)	-5%	-1	3%	-1	4	-25%[57.5 µM]
Cc1ccc(CNC(=O)c2ccc3c(c2)NC(=O)C(N2CCOCC2)S3)cc1 (stereo unspecified)	-10%	14	0%	5	-62*	-27%
O=C(Nc1ccc2nc(SCC(=O)N3CCOCC3)sc2c1)c1ccccc1Cl	-3%	·	0%	·	-64*	-57%
CSc1ncc(C(=O)Nc2ccc(F)cc2F)c(-c2ccccc2)n1	-4%	·	?	·	-8	-24%
O=C(N=Nc1c(O)[nH]c2ccc([N+](=O)[O-])cc12)c1ccccc1[N+](=O)[O-]	0%	-10	-1%	16	-1	-10%
Clc1nc2ccccc2cc1-c1nnn(-c2ccccc2Br)n1	0%	-73*	·	-13	·	i
Fc1ccc(-n2cc(CNCCc3cccnc3)c(-c3ccccc3Cl)n2)cc1	-3%	70	2%	-74*	-23	i
Cc1ccc(S(=O)(=O)N/N=C/c2ccc(OC3CSC3)cc2)cc1	10%	0	1%	17	-17	-9%[57.5 µM]
O=C(c1cccc(C(F)(F)F)c1)C1CCCN(Cc2cccn2-c2ccccn2)C1 (stereo unspecified)	-4%	?	0%	-109*	-24	i
Cc1cnn(-c2cc(N/N=C/c3ccccc3Cl)ncn2)c1	-2%	-247*	-3%	-7	-3	i
CSc1oc(-c2ccc(F)cc2)nc1S(=O)(=O)c1ccc(F)cc1	-3%	-1	13%	-6	7	-70%
Cc1ccc(OCCC(=O)OCC(=O)N2CC(=O)Nc3ccccc32)cc1	?	-4	0%	-13	10	-34%
CC(C)(C)c1ccc(C(=O)NNc2cc(N3CCCCC3)nc(N3CCCCC3)n2)cc1	-6%	6	0%	-13	-30	i
COC(=O)c1cc2sccc2n1Cc1ccccc1	-4%	·	2%	·	-31	i
Clc1ccc(CN2C3=NCCN3c3ccccc32)cc1Cl	-5%	36	-2%	-75*	-18	20%[57.5 µM]
Cc1ccc(C2C(C(=O)c3cccs3)=C(O)C(=O)N2c2nnc(C)s2)cc1 (stereo unspecified)	0%	-4	20µM*	-31	-1	-26%

High-throughput results from PubChem.
